High-throughput results: PubChem BioAssay, National Center for Advancing Translational Sciences (NCATS)
Pf growth 96h: P. falciparum growth inhibition at 96 hours. Potency, µM (highest dose often 28.7 µM), usual class: inhibitors. hit rate 6.9% among 320,000. P. falciparum luciferase reporter growth, 96 h
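96 h incubation, 37 C, 5% CO2, of luciferase-reporter P. falciparum-infected RBCs (2% hematocrit, 0.05% parasitemia final) with test compounds; endpoint luminescence.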
AMA1 RON2 block: AMA1-RON2 (P. falciparum) interaction inhibition; AlphaScreen AMA1-biotinylated RON2 peptide binding; Potency, µM (highest dose often 58.2 µM), actives largely listed as inhibitors; hit rate 0.2% among 360,000; also: nearly all actives have a fitted effect of over 45% in size
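AMA1 (3D7) with his tag at 25 nM final met compounds first, then biotinylated RON2 peptide at 25 nM; detection used donor plus acceptor beads, 10 µg/mL apiece, read by AlphaScreen after 30 min at room temperature.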
Pf growth 48h: inhibits P. falciparum growth in the first generation, 48 h; hit rate 5.9% among 310,000; P. falciparum luciferase growth in erythrocytes, 48 h; Potency, µM (top dose mostly 28.7 µM), hits mostly inhibitors
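First compound was added to culture medium, then infected red cells at 0.1% parasitemia and 2% hematocrit (final). After incubation at 37 C under 5% CO2, luciferase detection reagent was dispensed and light output recorded.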
Shiga toxin inh: inhibitors of Shiga toxin in Vero cells. Vero cells, Shiga toxin protein synthesis inhibition reporter. AID 2315. hit rate 9.2% among 290,000. inhibition, % at 38.7 µM; in the data active = inhibition mostly above about 28%, no sharp cut-off; inactive = mostly below about 43%
Cycloheximide cs: counter-screen for Shiga toxin inhibitors: cycloheximide protein synthesis inhibition. cell reporter, cycloheximide protein synthesis inhibition counterscreen. max response, %. hit rate 12% among 300,000; in the data active = max response mostly above about 13%, no sharp cut-off; inactive = mostly below about 14%; also: read at 38.3 µM for the half of the compounds with a filed dose
HCV inh: inhibitors of hepatitis C virus infection; Huh7.5.1 HCVcc-Cre infection, luciferase reporter, 44 h; Potency, µM (series often up to 41.8 µM), hits mostly inhibitors; hit rate 3.4% among 340,000
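Infectious HCVcc-Cre (~0.5 moi) was added to cells just after compound, with cells seeded 4 h earlier at 1,000 per well. Luciferase activity after 44 h culture reported infection; substrate was incubated 15 min at room temperature before reading.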
Of the large screens only hits and unclear results are named; the others gave an inactive call; ! = a repeat was not active. Shown are actives, neighbours in structure and some others; about 21% of the full set was active somewhere. Unless noted, calls follow the shape of the dose curve; as a rule, active = well fitted curve in the direction sought with a large enough effect; inconclusive = small, poorly fitted or top-dose-only effect, or another doubt; inactive = no such curve, though single readings can be large; an effect the other way counts as inactive or inconclusive.

COc1ccc(NC(=S)N/N=C/c2cccn2Cc2ccc(F)cc2Cl)cc1	Pf growth 96h inconclusive, Pf growth 48h 3.7µM, HCV inh inconclusive
c1csc(-c2nc3ccccc3[nH]2)c1	Shiga toxin inh 65, Cycloheximide cs 36 (no result: Pf growth 96h)
COc1ccc(CNC(=O)CSc2nc(-c3ccccc3)cc(-c3cccs3)c2C#N)cc1	Pf growth 96h 6.57µM (no result: Pf growth 48h)
Cc1noc(/C=C/N(C)C)c1S(=O)(=O)N1CCCC(C(=O)Nc2ccc(F)cc2F)C1 (stereo not given)	Pf growth 96h inconclusive, Pf growth 48h inconclusive
COc1cc(/C=N/Nc2ccc(Cl)nn2)cc(OC)c1O	Pf growth 96h inconclusive
c1ccc(Nc2nc(N3CCNCC3)nc(N3CCOCC3)n2)cc1	Pf growth 96h inconclusive, Pf growth 48h inconclusive
Cn1nnc(NC(=O)c2ccccc2)n1	Pf growth 96h 13.1µM
O=C(c1cc2ccccc2o1)N1CCOCC1	Pf growth 96h inconclusive, Pf growth 48h inconclusive (no result: Shiga toxin inh, Cycloheximide cs)
CC(C)c1ccc(NC(=S)NNC(=O)c2cccnc2)cc1	none
CCOC(=O)c1c(NC(=O)COC(=O)CCOc2cc(C)ccc2C)sc(C(=O)N(C)C)c1C	none (no result: Pf growth 96h, Pf growth 48h, Shiga toxin inh, Cycloheximide cs)
C[C@H](NC(N)=O)C(=O)Nc1ccc(OCc2ccccc2)cc1	Cycloheximide cs 59
Cc1c(OCC(=O)NC2CC(C)(C)NC(C)(C)C2)ccc2c1oc(=O)c1ccccc12	Pf growth 96h 3.29µM, Pf growth 48h 3.7µM, HCV inh 2µM
CN(Cc1nnc(-c2ccc(F)cc2)o1)c1ccccc1	Shiga toxin inh 71, Cycloheximide cs 32
CCCN1CCc2c(sc(NC(=O)c3ccc(S(=O)(=O)N4CCN(C(=O)OCC)CC4)cc3)c2C(N)=O)C1	Pf growth 96h inconclusive, Pf growth 48h 10µM, HCV inh inconclusive
CN1CCN(Cc2nc3ccccc3c(=O)n2Cc2nc(-c3ccc4ccccc4c3)cs2)CC1	Pf growth 96h inconclusive, Pf growth 48h 11.7µM, HCV inh 11.2µM
CCn1nc(NC(=O)c2ccncc2)c2cc3cccc(C)c3nc21	Pf growth 96h 2.1µM, HCV inh inconclusive
CCc1noc(C)c1C(=O)Nc1nc(-c2cc(C)ccc2C)c(C)s1	Pf growth 96h 10.4µM, Pf growth 48h inconclusive
Cc1ccc(-c2cc(C(=O)Nc3ccc(S(=O)(=O)Nc4onc(C)c4C)cc3)[nH]n2)c(O)c1	none
Cc1ccc(-c2nnc(NCc3ccccc3)c3ccccc23)cc1	Pf growth 96h inconclusive, Pf growth 48h inconclusive, HCV inh 11µM
O=C(O)CCNc1nc(-c2ccccc2)nc2ccccc12	HCV inh inconclusive
Cc1cccc(-n2ncc3c(N(C)C4CCCCC4)ncnc32)c1	Shiga toxin inh 127.4, Cycloheximide cs 90.1
C[C@@H]1O[C@H](CCc2cccc(Cl)c2)CC2=C1C(=O)OC(C)(C)O2	none (no result: Pf growth 96h, Pf growth 48h, Shiga toxin inh, Cycloheximide cs, HCV inh)
CC(C)(C)c1ccc(C(=O)NNC(=O)CNC(=O)c2cccs2)cc1	none (no result: Pf growth 96h, Pf growth 48h, Shiga toxin inh, Cycloheximide cs)
COc1ccc(CNC(=O)C(=O)NCC2CCCO2)cc1 (stereo not given)	none
N#Cc1ccccc1OCC(=O)Nc1ccccc1C(=O)NC1CC1	Pf growth 96h inconclusive, HCV inh inconclusive (no result: Shiga toxin inh, Cycloheximide cs)
CC(C)c1ccc(NC(=O)c2cccnc2)cc1	Pf growth 96h 7.4µM, Cycloheximide cs 23
CN(C)/C=C/C(=O)c1cccc(Oc2ncccn2)c1	none
CN(C(=O)c1cccc(NC(=O)Cc2ccc(NC(=O)C3CCN(C(=O)C4CCCCC4)CC3)cc2)c1)C1CC1	HCV inh inconclusive (no result: Pf growth 96h, Pf growth 48h, Shiga toxin inh, Cycloheximide cs)
Cc1ccccc1NC(=O)c1nnn(-c2ccc3c(c2)OCCO3)c1N	Pf growth 96h inconclusive, Shiga toxin inh 80, Cycloheximide cs 53, HCV inh 10µM
COc1ccc(S(=O)(=O)N2CCCCC2c2cc(C(=O)Nc3ccc4c(c3)OCO4)no2)cc1 (stereo not given)	none (no result: Pf growth 96h, Pf growth 48h, Shiga toxin inh, Cycloheximide cs, HCV inh)
COC(=O)c1ccc(NC(=O)C2CCCO2)cc1 (stereo not given)	Pf growth 96h inconclusive, Shiga toxin inh 35, Cycloheximide cs 38
Cc1cc(C(=O)COc2cccc(-n3cnnn3)c2)c(C)n1-c1ccccc1	Pf growth 48h inconclusive, Cycloheximide cs 16, HCV inh 1µM
O=C1CCN(Cc2ccccc2)C=C1c1ccc(Br)cc1	HCV inh 10µM (no result: Pf growth 96h, Pf growth 48h, Shiga toxin inh, Cycloheximide cs)
CN(Cc1ccccc1)S(=O)(=O)c1ccc2c(c1)n(C)c(=O)n2C	none
Cc1cccc(C2Nc3cccc4cccc(c34)N2)c1	Pf growth 48h 4.7µM
Cc1ccc2nc(CCCc3nc4ccc(C)cc4[nH]3)[nH]c2c1	Pf growth 48h inconclusive
CCOC(=O)C1CCN(S(=O)(=O)c2ccc3oc(=O)ccc3c2)CC1	none
CCNC(=O)CN(c1ccc(Oc2ccccc2)cc1)S(=O)(=O)c1ccccc1	none (no result: HCV inh)
COc1ccc(C(=O)NCCc2ccccc2F)cc1OC1CCN(C(C)=O)CC1	Pf growth 48h inconclusive
c1ccc(Cn2c[n+](Cc3ccccc3)c3ccccc32)cc1	Pf growth 96h 6.6µM, Pf growth 48h inconclusive
CC(=O)Nc1c(C(=O)c2ccc(F)cc2)oc2ccccc12	none
Cc1cc(C)nc(NC(=O)/C=C/c2ccccc2Cl)c1	Shiga toxin inh 32, Cycloheximide cs 30, HCV inh inconclusive
Cc1ccc(S(=O)(=O)N(c2cccc(C(F)(F)F)c2)C2C=CS(=O)(=O)C2)cc1 (stereo not given)	Pf growth 96h 17µM, HCV inh 10µM (no result: Pf growth 48h)
CC(=O)N[C@@H](CS)C(=O)O	HCV inh 10µM!
CCOC(=O)N1CCN(Cc2nc(N)nc(Nc3ccc(OC)cc3)n2)CC1	HCV inh inconclusive (no result: Pf growth 96h)
CN(C)CCCNc1nc(N)c([N+](=O)[O-])c(NC2CCCCC2)n1	none
Cc1cc(Nc2ccc3ccccc3c2)n2ncnc2n1	Pf growth 48h 0.13µM
CC(C)(C)c1ccc(S(=O)(=O)N2CCC(CO)(CC3CCCCO3)CC2)cc1 (stereo not given)	Pf growth 96h inconclusive, Pf growth 48h 2.3µM
O=C(Nc1ccc2c(c1)Cc1ccccc1-2)c1ccncc1	Pf growth 96h inconclusive, Shiga toxin inh 66, Cycloheximide cs 33, HCV inh inconclusive
CCOC(=O)C1(CCc2ccccc2)CCN(Cc2ccc(O)cc2)CC1	Pf growth 48h inconclusive, HCV inh inconclusive
O=C(CC[C@H]1O[C@@H](n2cnc3c(NC(=O)c4ccccc4)ncnc32)[C@H](O)[C@@H]1O)NCCc1cc2ccccc2[nH]1	none (no result: Pf growth 96h, Pf growth 48h, Shiga toxin inh, Cycloheximide cs, HCV inh)
COCc1cc(=O)[nH]c(N2CCN(Cc3ccc4c(c3)OCO4)CC2)n1	none (no result: Pf growth 48h)
Clc1cccc(-c2nc(NCc3cccnc3)c3ccccc3n2)c1	Pf growth 96h inconclusive, Pf growth 48h inconclusive, HCV inh 2.8µM
Cc1ccc(-c2noc(CCC(=O)NC3CCCC3)n2)cc1	Pf growth 96h inconclusive
O=c1c(-c2ccccc2)c1-c1ccccc1	Pf growth 96h 5.4µM, Pf growth 48h 6.7µM, Shiga toxin inh 104, Cycloheximide cs 65 (no result: AMA1 RON2 block, HCV inh)
Cc1ccsc1C(=O)Nc1ccc(S(=O)(=O)N2CCOCC2)cc1	none (no result: Shiga toxin inh, Cycloheximide cs)
NS(=O)(=O)c1ccc(NC(=S)NC(=O)C2CCCC2)cc1	Pf growth 96h 1.9µM
Cn1nc(C(=O)NC2CCCN(Cc3ccccc3F)C2)c2ccccc2c1=O (stereo not given)	Pf growth 96h inconclusive, Pf growth 48h inconclusive, HCV inh inconclusive
CC(C)C(=O)Nc1nc(-c2ccc(S(=O)(=O)N3CCOCC3)cc2)cs1	none
COc1ccc(-c2cc(C(=O)Nc3c(C)nn(Cc4ccccc4Cl)c3C)no2)cc1OC	Pf growth 48h inconclusive, HCV inh 8.9µM
